Source: paper PMC5540273 (PLoS ONE, 2017)
Where “and” joins values, the source holds several entries; their conditions need not be identical. Equal entries are not always repeated. Where two headings read alike, the source gives them in different places.

Tests used:
TAOK2 = conditions: concentration: 1 μM, replicates: in singlicate; n = 1
TAOK3 = conditions: concentration: 1 μM, replicates: in singlicate, n = 1
TBK1 = conditions: concentration: 1 μM, replicates: in singlicate, n = 1
TEC = conditions: concentration: 1 μM, replicates: in singlicate; n = 1
TESK1 = conditions: concentration: 1 μM, replicates: in singlicate, n = 1
TGFBR1 = conditions: n = 1
TGFBR2 = conditions: concentration: 1 μM, replicates: in singlicate; n = 1
TIE1 = conditions: concentration: 1 μM, replicates: in singlicate, n = 1
TIE2 = tested on: T1, TIE2; conditions: concentration: 1 μM, replicates: in singlicate; n = 1
T1 construct: gene TEK

TLK1 = conditions: concentration: 1 μM, replicates: in singlicate, n = 1
TLK2 = conditions: concentration: 1 μM, replicates: in singlicate, n = 1
TNIK = conditions: concentration: 1 μM, replicates: in singlicate, n = 1
TNK1 = conditions: concentration: 1 μM, replicates: in singlicate; n = 1
TNK2 = conditions: concentration: 1 μM, replicates: in singlicate, n = 1
TNNI3K = conditions: concentration: 1 μM, replicates: in singlicate, n = 1
TRKA = tested on: T2, TRKA; conditions: concentration: 1 μM, replicates: in singlicate, n = 1
T2 construct: gene NTRK1

TRKB = conditions: concentration: 1 μM, replicates: in singlicate, n = 1
TRKC = tested on: T3, TRKC; conditions: concentration: 1 μM, replicates: in singlicate, n = 1
T3 construct: gene NTRK3

TRPM6 = conditions: concentration: 1 μM, replicates: in singlicate; n = 1
TSSK1B = conditions: concentration: 1 μM, replicates: in singlicate, n = 1
[1] = concentration: 1 μM, replicates: in singlicate
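Also: KINOMEscan kinase panel screen.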

Structure (SMILES): Cc1nnc(-c2ccc3occ(-c4ccc(C(C)O)cc4)c3c2)o1 (centres unmarked)
- %Inh (TAOK2): 8%
- %Inh (TAOK3): 0%
- %Inh (TBK1): 30%
- %Inh (TEC): 0%
- %Inh (TESK1): 3%
- %Inh (TGFBR1; [1]): 3%
- %Inh (TGFBR2): 69%
- %Inh (TIE1): 18%
- %Inh (TIE2): 16%
- %Inh (TLK1): 0%
- %Inh (TLK2): 0%
- %Inh (TNIK): 0%
- %Inh (TNK1): 0%
- %Inh (TNK2): 0%
- %Inh (TNNI3K): 27%
- %Inh (TRKA): 0%
- %Inh (TRKB): 0%
- %Inh (TRKC): 37%
- %Inh (TRPM6): 0%
- %Inh (TSSK1B): 0%

Structure (SMILES): CC(C)Oc1ccc2c(-c3ccnc(Nc4ccc(N5CCN(C)CC5)cc4)n3)cnn2n1 [GW696155]
- %Inh (TAOK2): 79%
- %Inh (TAOK3): 70%
- %Inh (TBK1): 97.9%
- %Inh (TEC): 0%
- %Inh (TESK1): 12%
- %Inh (TGFBR1; [1]): 29%
- %Inh (TGFBR2): 35%
- %Inh (TIE1): 80%
- %Inh (TIE2): 0%
- %Inh (TLK1): 95.3%
- %Inh (TLK2): 95.1%
- %Inh (TNIK): 32%
- %Inh (TNK1): 60%
- %Inh (TNK2): 46%
- %Inh (TNNI3K): 9%
- %Inh (TRKA): 54%
- %Inh (TRKB): 39%
- %Inh (TRKC): 42%
- %Inh (TRPM6): 43%
- %Inh (TSSK1B): 79%

Structure (SMILES): N#Cc1ccc(-c2cc(-c3c[nH]nc3-c3ccccn3)ccn2)cc1 [GW693028]
- %Inh (TAOK2): 0%
- %Inh (TAOK3): 0%
- %Inh (TBK1): 6%
- %Inh (TEC): 44%
- %Inh (TESK1): 23%
- %Inh (TGFBR1; 1 µM): 87%
- %Inh (TGFBR2): 83%
- %Inh (TIE1): 0%
- %Inh (TIE2): 0%
- %Inh (TLK1): 0%
- %Inh (TLK2): 0%
- %Inh (TNIK): 75%
- %Inh (TNK1): 0%
- %Inh (TNK2): 12%
- %Inh (TNNI3K): 31%
- %Inh (TRKA): 0%
- %Inh (TRKB): 4%
- %Inh (TRKC): 16%
- %Inh (TRPM6): 0%
- %Inh (TSSK1B): 16%

Structure (SMILES): NS(=O)(=O)c1cccc(-c2ccc3nccc(-c4cccc(S(N)(=O)=O)c4)c3c2)c1 [GW867253]
- %Inh (TAOK2): 31%
- %Inh (TAOK3): 6%
- %Inh (TBK1): 15%
- %Inh (TEC): 0%
- %Inh (TESK1): 7%
- %Inh (TGFBR1; [1]): 0%
- %Inh (TGFBR2): 0%
- %Inh (TIE1): 5%
- %Inh (TIE2): 0%
- %Inh (TLK1): 3%
- %Inh (TLK2): 15%
- %Inh (TNIK): 16%
- %Inh (TNK1): 0%
- %Inh (TNK2): 0%
- %Inh (TNNI3K): 0%
- %Inh (TRKA): 0%
- %Inh (TRKB): 0%
- %Inh (TRKC): 0%
- %Inh (TRPM6): 0%
- %Inh (TSSK1B): 0%

Structure (SMILES): COc1ccc(Nc2nccc(N3CCC(NC(=O)Nc4cc(C)ccc4C)C3)n2)cc1 (centres unmarked) [GSK1379741]
- %Inh (TAOK2): 0%
- %Inh (TAOK3): 0%
- %Inh (TBK1): 0%
- %Inh (TEC): 20%
- %Inh (TESK1): 14%
- %Inh (TGFBR1; [1]): 0%
- %Inh (TGFBR2): 0%
- %Inh (TIE1): 0%
- %Inh (TIE2): 0%
- %Inh (TLK1): 0%
- %Inh (TLK2): 0%
- %Inh (TNIK): 0%
- %Inh (TNK1): 0%
- %Inh (TNK2): 9%
- %Inh (TNNI3K): 0%
- %Inh (TRKA): 0%
- %Inh (TRKB): 0%
- %Inh (TRKC): 22%
- %Inh (TRPM6): 32%
- %Inh (TSSK1B): 13%

Structure (SMILES): Fc1ccc(-c2ncn(CCCN3CCOCC3)c2-c2ccccn2)cc1 [SB-211742]
- %Inh (TAOK2): 5%
- %Inh (TAOK3): 0%
- %Inh (TBK1): 21%
- %Inh (TEC): 0%
- %Inh (TESK1): 0%
- %Inh (TGFBR1; [1]): 52%
- %Inh (TGFBR2): 6%
- %Inh (TIE1): 0%
- %Inh (TIE2): 27%
- %Inh (TLK1): 0%
- %Inh (TLK2): 0%
- %Inh (TNIK): 0%
- %Inh (TNK1): 24%
- %Inh (TNK2): 0%
- %Inh (TNNI3K): 0%
- %Inh (TRKA): 0%
- %Inh (TRKB): 0%
- %Inh (TRKC): 0%
- %Inh (TRPM6): 0%
- %Inh (TSSK1B): 0%

Structure (SMILES): NCCNS(=O)(=O)c1ccc(-c2ccnc3[nH]ccc23)cc1 [GSK977617]
- %Inh (TAOK2): 0%
- %Inh (TAOK3; 1 µM): 0% and 2%
- %Inh (TBK1; 1 µM): 27% and 24%
- %Inh (TEC): 0%
- %Inh (TESK1; 1 µM): 14% and 13%
- %Inh (TGFBR1; [1]): 0%
- %Inh (TGFBR2): 0%
- %Inh (TIE1; 1 µM): 32% and 23%
- %Inh (TIE2): 0%
- %Inh (TLK1; 1 µM): 36% and 13%
- %Inh (TLK2; 1 µM): 37% and 34%
- %Inh (TNIK; 1 µM): 61% and 55%
- %Inh (TNK1): 0%
- %Inh (TNK2; 1 µM): 4% and 6%
- %Inh (TNNI3K; 1 µM): 13% and 5%
- %Inh (TRKA; 1 µM): 100% and 97.9%
- %Inh (TRKB; 1 µM): 89% and 82%
- %Inh (TRKC; 1 µM): 80% and 63%
- %Inh (TRPM6): 0%
- %Inh (TSSK1B; 1 µM): 56% and 46%

Structure (SMILES): CN(C(=O)c1ccc(-c2cc(-c3c[nH]nc3-c3ccccn3)ccn2)cc1)C1CCOCC1 [GW810083]
- %Inh (TAOK2): 0%
- %Inh (TAOK3): 0%
- %Inh (TBK1): 0%
- %Inh (TEC): 0%
- %Inh (TESK1): 1%
- %Inh (TGFBR1; 1 µM): 77%
- %Inh (TGFBR2): 21%
- %Inh (TIE1): 0%
- %Inh (TIE2): 1%
- %Inh (TLK1): 0%
- %Inh (TLK2): 0%
- %Inh (TNIK): 23%
- %Inh (TNK1): 0%
- %Inh (TNK2): 0%
- %Inh (TNNI3K): 0%
- %Inh (TRKA): 38%
- %Inh (TRKB): 41%
- %Inh (TRKC): 17%
- %Inh (TRPM6): 0%
- %Inh (TSSK1B): 0%

Structure (SMILES): Cl.Nc1ncnc2occ(-c3ccc(NC(=O)Nc4cc(C(F)(F)F)ccc4F)cc3)c12 [SB-707548]
- %Inh (TAOK2): 22%
- %Inh (TAOK3): 17%
- %Inh (TBK1): 35%
- %Inh (TEC): 4%
- %Inh (TESK1): 17%
- %Inh (TGFBR1; [1]): 33%
- %Inh (TGFBR2): 0%
- %Inh (TIE1): 98.7%
- %Inh (TIE2): 99.8%
- %Inh (TLK1): 14%
- %Inh (TLK2): 4%
- %Inh (TNIK): 67%
- %Inh (TNK1): 46%
- %Inh (TNK2): 20%
- %Inh (TNNI3K): 90.8%
- %Inh (TRKA): 100%
- %Inh (TRKB): 94.1%
- %Inh (TRKC): 100%
- %Inh (TRPM6): 0%
- %Inh (TSSK1B): 0%

Structure (SMILES): COc1cc(Nc2nccc(N3CCC(NC(=O)c4cccc(NC(C)=O)c4)C3)n2)cc(OC)c1OC (centres unmarked) [GSK1379754]
- %Inh (TAOK2): 0%
- %Inh (TAOK3): 0%
- %Inh (TBK1): 17%
- %Inh (TEC): 0%
- %Inh (TESK1): 15%
- %Inh (TGFBR1; [1]): 0%
- %Inh (TGFBR2): 0%
- %Inh (TIE1): 61%
- %Inh (TIE2): 0%
- %Inh (TLK1): 0%
- %Inh (TLK2): 0%
- %Inh (TNIK): 0%
- %Inh (TNK1): 0%
- %Inh (TNK2): 16%
- %Inh (TNNI3K): 0%
- %Inh (TRKA): 69%
- %Inh (TRKB): 0%
- %Inh (TRKC): 22%
- %Inh (TRPM6): 22%
- %Inh (TSSK1B): 18%
